# According to PubChem BioAssay AID1508600 (Functional Genomics Laboratory (NCATS/FGL), 2020):
# Out of some 53,000 sequences screened, about 3,700 (7%) were called active.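 Rule for the calls: active = gene knockdowns whose robust z-score for IL-1 alpha signal is at least 2 or at most -2, so actives lie on both sides; inactive = the rest.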 Only a selection was taken, and actives are over-represented in it overall.
# Assay: Components of the Cytosolic LPS Sensing Pathway: Gene Identification via Genome-wide siRNA Screen;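 note: robust z of the log signal after scaling to non-targeting control siRNA wells of the plate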
# Conditions: RAW264.7 macrophages, IL-1a HTRF, actives lie on both sides, screened at 100 nM (by protocol), cells primed 5 h with Pam3CSK4 first
# Summary of the method: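 Read-out: IL-1a HTRF on supernatant, divided by plate negative-control median ×100, log-transformed and converted to robust z-score. Cells were RAW264.7 given 100 nM siRNA, Pam3CSK4-primed 5 hours, then LipidA-transfected 24 hour.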
row,Sequence,z-score
1,GGGAGCUGAACACAAACACTT against Trav3-3,0.191 (inactive)
2,GGAUACCAUUGUGGUCGCATT against Hck,-0.406 (inactive)
3,GCACCAAUACAUUUGGACCTT against Nabp1,1.74 (inactive)
4,GGUAGUAGGAGGAAUGACGTT against Ccdc93,-0.353 (inactive)
5,GGAACAUUCUCUCCUUAUGTT against Ctps,-0.168 (inactive)
6,GGAGAUCCUAGGCUUGAACTT against Vsx2,0.279 (inactive)
7,CCUUCAACAGAUCUAGAGUTT against Rexo1,2.36 (active)
8,GGGACAAAGAAAAUCUACUTT against Ehf,0.637 (inactive)
9,CCUUACCACAUCCUUGUCGTT against Fcf1,-1.33 (inactive)
10,UCUCCUUCCUAACUUCAACTT against Tmem252,0.747 (inactive)
11,CGGCUCCAGGCAAAUAUGGTT against Ezh1,-1.64 (inactive)
12,CCUGGCAGUAAUCACCAUUTT against Olfr1158,-0.117 (inactive)
13,GGAAAAAUUCGAGGGACUGTT against Rcan2,1.12 (inactive)
14,GGCAGAAAGAUUAUGAGUUTT against Gpr171,2.35 (active)
15,GGUCAUCGAAUCUGGAGUATT against Pyroxd1,-0.282 (inactive)
16,CGACCCUCUAAGGAUAUGCTT against Zfp456,1.01 (inactive)
17,GCUGGCUUUGAUUUAUGGATT against Prkar1a,5.06 (active)
18,CCUAGUAAUCAGUUUGAAUTT against Ak4,1.17 (inactive)
19,GGUUCCUUAAACAUUCAGATT against Tspan31,2.28 (active)
20,GGAUACAAUGCAACUGUCCTT against Kif4,-1.08 (inactive)
21,GUGGAAAUUAAUCUGGGUUTT against Tmem191c,0.394 (inactive)
22,GGAGAAGGAGCUGGAAACGTT against Cttn,0.645 (inactive)

row,Sequence,z-score
1,GGACUAUCCUCACUCCCUUTT against Pigo,-0.0578 (inactive)
2,GCUACAUGAUUCAGCGGAATT against Itga3,-1.23 (inactive)
3,GGUCCUGGACUUCAUGCUATT against Galnt6,2.75 (active)
4,GGAAGACACUCCUCUGCUCTT against Oca2,1.63 (inactive)
5,CGGUACAUCAUUGCUGUCATT against Slc17a8,-2.22 (active)
6,GGCUAAAGGAAACUCACCUTT against Duoxa2,-3.33 (active)
7,GGAGCUAAACUCCUUGAAGTT against Slc22a4,2.07 (active)
8,GGUGCAUUUUCUAGAAUCATT against Usp45,0.933 (inactive)
9,GCAAGGAAGGAUAUUACACTT against Mmp24,1.34 (inactive)
10,CCUUCACAUAAGUUUCUGUTT against Nuak2,0.575 (inactive)
11,GCCCUUAUUAAACCAUUUGTT against Usp9x,-0.641 (inactive)
12,CCCAUGGAAAUCCUCAGUATT against Ctsa,-2.1 (active)
13,GGUUUGGUGUCAGGUGACATT against Olfr1181,-2.05 (active)
14,GGAGCACAGUCUCAUGAAUTT against A130014H13Rik,-1.44 (inactive)
15,GGAGGAUAUUGGAACUGCCTT against Lrrc26,0.312 (inactive)
16,GUUCAAGACGGAGAAGAGGTT against Gpr27,3.03 (active)
17,GGAACACAGAGGUAAAAGGTT against Olfr446,-2.66 (active)
18,GGUGCUAUGGAAAAUCAAGTT against Dcaf1,-1.04 (inactive)
19,GGAUUAGACUGUCUUCAGCTT against Rnf144a,-0.496 (inactive)
20,CCGGCUAUGAAGAUGAGUATT against Cox6a1,3.21 (active)
21,GGGCCAGCAUGUUAUCUGUTT against Kat8,-0.8 (inactive)
22,GGCUGCACACAAUAUGAACTT against Mrm2,0.134 (inactive)

row,Sequence,z-score
1,GGAGUCCUUUAAGAUUAUATT against Pex13,1.3 (inactive)
2,GGCAUUUAAAUCUGUGUGUTT against Slc39a6,-0.471 (inactive)
3,GCAGGUUAGAGUCACUUGUTT against Trim67,0.143 (inactive)
4,GGACGUAACAAAAUGUUCUTT against P2ry12,0.578 (inactive)
5,GGAAUGCUGAAGUAAAAAATT against Olfr1259,-0.808 (inactive)
6,GGACAAGUAUGAAUGUCUATT against Ptk2b,1.25 (inactive)
7,GGUCACCAAGCAACACAAUTT against Fen1,2.56 (active)
8,GGCAGUAGUUAGCAAAUAUTT against Ska1,-1.24 (inactive)
9,GGAGAACUUCAGUGAGUCCTT against Ambp,-2.43 (active)
10,GGACUCUUUUGGACCUAAGTT against Hilpda,-1.24 (inactive)
11,CCCAUCAUUCCUUUCUUACTT against Ndfip2,0.193 (inactive)
12,GGUGACAGAUGUUUAUGAGTT against Ccdc28b,-1.91 (inactive)
13,GCCUCUUUAUAAUAUAAGGTT against Pcgf6,-0.687 (inactive)
14,GGAACACUCCAGUUUGAAUTT against Thsd1,1.09 (inactive)
15,GGGCAAAAUAUGAAAUACATT against Pate6,2.92 (active)
16,GGAGGCCUUGUACUUACACTT against Rspo1,1.26 (inactive)
17,GGACAAGGAGGAUUUCUUCTT against Nprl2,-0.226 (inactive)
18,CGUGGUUUGUCAAUGAAGGTT against Eprs,0.358 (inactive)
19,GCAAGUGGAGUUUAUUGAUTT against Dbndd2,-0.0399 (inactive)
20,GCACUGGACCAAAGAACGGTT against Cercam,1.14 (inactive)
21,GGAUACUGGCAUGAAAUUGTT against Slc22a2,-0.888 (inactive)
22,GGACUUUUCUGCUAUUUACTT against Kcnh2,-0.471 (inactive)

row,Sequence,z-score
1,GCCCACCGACUUUAUUAACTT against Tfap2d,0.541 (inactive)
2,GCUUCGGCCUCAGUAUUCATT against Pigb,0.0355 (inactive)
3,GGAAGGUAUCUGAGGUCCGTT against 2810408A11Rik,-0.106 (inactive)
4,GCUAAUGAUACAGAAGUUGTT against Snrpb2,0.661 (inactive)
5,GGGAAGUUUGGUUCUUUGGTT against Msn,0.749 (inactive)
6,GGUAUGAUGAACAGUCCAGTT against Ep300,-2.35 (active)
7,GCAUCAACACCUGUUCUAUTT against Olfr376,1.02 (inactive)
8,GGUGAUUCCAUUACCUAGUTT against Pde12,0.572 (inactive)
9,GGGACACCAAGUUUUCCAUTT against Paqr7,1.63 (inactive)
10,GCGAGAUUCUUAAAGAAAUTT against Brdt,0.645 (inactive)
11,GGAAGACGGCAACUAUCCATT against Cyp2c50,1.23 (inactive)
12,GGCUGUAUCCUGACAGCAATT against Olfr231,0.213 (inactive)
13,CCCUAAUUCAUUAGCUAUATT against Dhdds,0.111 (inactive)
14,GGACUUCUAAAAAUCUCUGTT against Gabrb2,0.746 (inactive)
15,CCCUUCUCUGAGACAACACTT against Tcirg1,1.42 (inactive)
16,CCCUAAUCUGGUGAACGAUTT against Mfap5,-1.05 (inactive)
17,GCCUUUUCCCGUCUGGAGATT against Glis1,0.122 (inactive)
18,GCUCUUCAUAACUCUUGCUTT against Olfr1392,-0.288 (inactive)
19,GGUGGUUUUCAUGUUUCCCTT against Olfr574,-1.48 (inactive)
20,GCGAAUCUUGCUUCUGACCTT against H4c8,-2.13 (active)
21,GCUAAAGAUGAGCGUACAUTT against Myh10,1.44 (inactive)
22,GGAGAUUGACCUGGUCAACTT against Cav1,1.44 (inactive)

row,Sequence,z-score
1,AAGGAAGUCUGUCCAAGGUTT against Olfr192,-0.284 (inactive)
2,GGGACAUAUCUGAAGCAAGTT against Rps26,0.896 (inactive)
3,GGACCAUCAGAGGAGAACUTT against Cuedc2,-2.09 (active)
4,GGCCUAUCAAAAUUCAGUUTT against Rbm7,1.17 (inactive)
5,GGUCUUCGCCACAUGGAAATT against Crkl,0.436 (inactive)
6,GGUACCAUGAAGGAUUUAUTT against Tspan2,3.24 (active)
7,GGCCUUUGCACGUGGAUUGTT against Zfp420,-0.221 (inactive)
8,GGACAGAUAGGAUUAGAGATT against Igfbp5,0.215 (inactive)
9,CACCGUAAUAAUCACACUATT against Zfp667,-0.854 (inactive)
10,GCUUGACCUUUUUACUCCUTT against Siglece,0.262 (inactive)
11,AACCAUGAUGCUUACGUUUTT against S100a10,0.285 (inactive)
12,CGACAGUUACUUGCCCAGATT against Rasgrp3,-1.36 (inactive)
13,GGAAAGUCAGGAUGAAUAUTT against Cst9,0.0511 (inactive)
14,GGGAAAGUUUCUGCAUUCUTT against Lce1d,2.07 (active)
15,GCAGGUGGUACGCAGACUATT against Ulk1,-0.0204 (inactive)
16,GGUUGUGCCAGAGGAGAUUTT against Scrib,0.963 (inactive)
17,GGCCAAGAAAAACUACUAUTT against Kcnk5,-0.706 (inactive)
18,GGAAUGCAGAAAUGAAAAATT against Olfr1234,-0.909 (inactive)
19,GGAAGAAACGGAGACUCAATT against Dpf1,0.052 (inactive)
